Results as given in a collection of fitness landscapes (doi:10.1016/j.celrep.2020.107928).
The full ranking holds about 81,000 sequences; the median of “one-hybrid fitness for binding parS DNA” is about -0.17, and the highest 2% start at about 0.51. This excerpt belongs to a sample that is enriched for the highest values.

B1: Caulobacter ParB omega fusion; a variant is named by its letters at X, in order, B8GW30 (parent)
chain: MESVVVGEPGMSEGRRGLGRGLSALLGEVDAAPAQAPGEQLGGSREAPIEILQRNPDQPRRTFREEDLEDLSNSIREKGVLQPILVRPSPDTAGEYQIVAGERAWRAAQRAGLKTVPIMVRELDDLAVLEIGIIENVQRADLNVLEEALSYKVLMEKFERTQENIAQTIGKSXSHVANXMRLLXLPDEVQSYLVSGELTAXHARAIAAAADPVALAKQIIEGGLSVRETEALARKAPNLSAGKSKGGRPPRVKDTDTQALESDLSSVLGLDVSIDHRGSTGTLTITYATLEQLDDLCNRLTRGI

Variants of: B1
Assay: one-hybrid fitness for binding parS DNA (scaled: cognate 1, non-cognate 0); higher = stronger binding
Details: with parS DNA site
Procedure, shortened: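 Pre- and post-selection plasmids were Illumina-sequenced, three replicate libraries were pooled, and any variant with under 10 reads was removed. The libraries were Caulobacter ParB with four specificity codons randomised, selected in E. coli USO through a HIS3 reporter whose site is 19 bp from the promoter. Cells grew 48 hours at 37°C on M9 without histidine, with 0.1 mM IPTG and 5 mM 3-AT. Fitness is the log change in variant-to-wild-type read ratio, rescaled against cognate and non-cognate.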

one-hybrid fitness for binding parS DNA, 0.223:
RMIH

one-hybrid fitness for binding parS DNA, 0.864:
RFMG

one-hybrid fitness for binding parS DNA, 0.889:
RQNT

one-hybrid fitness for binding parS DNA, 0.228:
RLEH

one-hybrid fitness for binding parS DNA, 0.893:
RHTS

one-hybrid fitness for binding parS DNA, 0.948:
RAES

one-hybrid fitness for binding parS DNA, 0.86:
RQLT

one-hybrid fitness for binding parS DNA, 0.318:
RQYM

one-hybrid fitness for binding parS DNA, 0.503:
RNRY

one-hybrid fitness for binding parS DNA, 0.771:
RNCG

one-hybrid fitness for binding parS DNA, 0.932:
RHMG

one-hybrid fitness for binding parS DNA, 0.914:
RVVC

one-hybrid fitness for binding parS DNA, 0.369:
RHEN

one-hybrid fitness for binding parS DNA, 0.902:
RSES
RFKT

one-hybrid fitness for binding parS DNA, 0.985:
RTES
RMMG

one-hybrid fitness for binding parS DNA, 1.01:
RFTS

one-hybrid fitness for binding parS DNA, 0.337:
RAEN

one-hybrid fitness for binding parS DNA, 0.45:
RMTN

one-hybrid fitness for binding parS DNA, 0.292:
RQHH

one-hybrid fitness for binding parS DNA, 0.207:
RMTD

one-hybrid fitness for binding parS DNA, 0.866:
RNHG

one-hybrid fitness for binding parS DNA, 0.49:
RLMY

one-hybrid fitness for binding parS DNA, 0.996:
RIMG

one-hybrid fitness for binding parS DNA, 0.921:
RNSG

one-hybrid fitness for binding parS DNA, 0.806:
RRMG

one-hybrid fitness for binding parS DNA, 0.279:
RIEN

one-hybrid fitness for binding parS DNA, 0.475:
RCTN

one-hybrid fitness for binding parS DNA, 0.439:
RMKF
RTKH

one-hybrid fitness for binding parS DNA, 0.962:
RHES
RSMG

one-hybrid fitness for binding parS DNA, 0.319:
RQSM

one-hybrid fitness for binding parS DNA, 0.384:
RHTN

one-hybrid fitness for binding parS DNA, 0.232:
RTTH
RLTH

one-hybrid fitness for binding parS DNA, 0.351:
RKEN

one-hybrid fitness for binding parS DNA, 0.435:
RAMY

one-hybrid fitness for binding parS DNA, 0.881:
RFES

one-hybrid fitness for binding parS DNA, 0.215:
RMMQ

one-hybrid fitness for binding parS DNA, 0.387:
RTVN

one-hybrid fitness for binding parS DNA, 0.98:
RTAC

one-hybrid fitness for binding parS DNA, 0.831:
RNLG

one-hybrid fitness for binding parS DNA, 0.846:
RQCT

one-hybrid fitness for binding parS DNA, 0.992:
RITS

one-hybrid fitness for binding parS DNA, 0.301:
RQLM

one-hybrid fitness for binding parS DNA, 0.943:
RTTS

one-hybrid fitness for binding parS DNA, 0.815:
RKTS
RTKS

one-hybrid fitness for binding parS DNA, 0.349:
RQRM

one-hybrid fitness for binding parS DNA, 0.702:
RQWT

one-hybrid fitness for binding parS DNA, 0.93:
RIES

one-hybrid fitness for binding parS DNA, 0.94:
RNRG

one-hybrid fitness for binding parS DNA, 0.849:
RMKC
RQRT

one-hybrid fitness for binding parS DNA, 0.249:
RQGH

one-hybrid fitness for binding parS DNA, 0.255:
RATH

one-hybrid fitness for binding parS DNA, 0.951:
RKMG

one-hybrid fitness for binding parS DNA, 0.342:
RFEN

one-hybrid fitness for binding parS DNA, 0.214:
RITH

one-hybrid fitness for binding parS DNA, 0.947:
RMIG

one-hybrid fitness for binding parS DNA, 0.892:
RQHT

one-hybrid fitness for binding parS DNA, 0.421:
RQDY

one-hybrid fitness for binding parS DNA, 0.377:
RIMM

one-hybrid fitness for binding parS DNA, 0.206:
RMVP

one-hybrid fitness for binding parS DNA, 0.242:
RNGN

one-hybrid fitness for binding parS DNA, 0.984:
RLTS
RCTS

one-hybrid fitness for binding parS DNA, 0.322:
RMPY

one-hybrid fitness for binding parS DNA, 0.324:
RQDM

one-hybrid fitness for binding parS DNA, 0.975:
RMTS

one-hybrid fitness for binding parS DNA, 0.3:
RREN

one-hybrid fitness for binding parS DNA, 0.303:
RNLY

one-hybrid fitness for binding parS DNA, 0.614:
RFVT

one-hybrid fitness for binding parS DNA, 0.283:
RKMM

one-hybrid fitness for binding parS DNA, 0.355:
RVKF

one-hybrid fitness for binding parS DNA, 0.409:
RITN

one-hybrid fitness for binding parS DNA, 0.986:
RSTS
RTFC

one-hybrid fitness for binding parS DNA, 0.651:
RNWG

one-hybrid fitness for binding parS DNA, 0.752:
RRES

one-hybrid fitness for binding parS DNA, ≤ 0.2:
YMTL
CALA
RNWM
RNSD
RNGH
RNWQ
RNLQ
RNSH
DCGR
MWMK
TMVR
TWPL
YNCT
YGAI
AARF
ITIY
RNHM
RNHK
RNYP
RNCF
RNCH
RNYR
RNQF
RNQQ
GTAW
LGVR
PMST
LAKV
PYNM
TKAL
PHQS
QTGN
NQIG
LHGR
WVYT
VPRP
RNRK
FALT
KIQT
TSHI
RVVQ
RVVR
RVKR
DKVG
QKKI
HVMR
RAED
RPES
RCEP
RFEP
RLEP
SMRL
HSNG
IHDA
GPGK
LPNM
LTRT
GAAR
NIPL
RGEN
RGED
RHED
RRED
RSEP
RSEH
TVWR
ANGP
NLAR
SREP
GNAS
RIEP
RTED
RMEP
RKEP
RMED
SVCD
VPCS
QSKG
MNTS
SEHV
RLMV
TMAV
QAEE
RSDI
RMVH
RMKQ
EAIW
RTTP
RSTD
RKTD
RKTH
IIGK
ENYG
PEAY
HKGC
KDVC
LAWM
IPRY
RLTP
RFTP
RPTS
RFTH
RHTP
CLVL
FTSY
KNRS
LLFA
AVGG
AARP
SKSL
VMLN
SWPW
AGLI
MFAT
RATD
RFVP
NFKT
RFKP
RFVQ
GMAG
DNQC
KSSE
PNYS
RTFD
ITKL
KWHC
QGYA
RHMK
NFMG
RKMQ
DFMG
RIMR
AATS
LNQW
ILSS
QYSS
QVQQ
YRRM
RRMR
RAMK
REMG
RDMG
RRMM
RSMR
RPMG
LNGD
WSGR
IRPG
LHHS
PPPY
RTMR
RLMR
RTMK
RMMH
MPYE
MAAF
SSTQ
DFFS
VTNA
QCWG
SHRE
RRHI
TAII
LRVW
AKPV
QKYL
RMPL
RMIP
VWYT
HCQT
TAHC
RTVP
RTKD
PTHK
YTPL
RQRK
RQHD
RQSR
VPNM
PYKG
NCIC
LPKF
GQSM
WYTC
RQNE
RQNQ
RQQR
RQYK
RQGD
NLLR
RPHV
WPRR
VTAC
DHDY
MGLM
DCQR
HLAT
RQWR
RQLR
RQWF
RQCD
RQCP

one-hybrid fitness for binding parS DNA, 0.775:
RMPG

one-hybrid fitness for binding parS DNA, 0.882:
RNQG

one-hybrid fitness for binding parS DNA, 0.916:
RQST

one-hybrid fitness for binding parS DNA, 0.208:
RTEH

one-hybrid fitness for binding parS DNA, 0.847:
RQYT
RQGT

one-hybrid fitness for binding parS DNA, 0.841:
RNGG

one-hybrid fitness for binding parS DNA, 1.02:
RCES
RLMG

one-hybrid fitness for binding parS DNA, 0.956:
RMES

one-hybrid fitness for binding parS DNA, 0.995:
RAMG

one-hybrid fitness for binding parS DNA, 0.789:
RNYG

one-hybrid fitness for binding parS DNA, 1:
RLES
RATS
RTMG
RTVS

one-hybrid fitness for binding parS DNA, 0.28:
RQQF

one-hybrid fitness for binding parS DNA, 0.234:
RSTH

one-hybrid fitness for binding parS DNA, 0.436:
RTFN

one-hybrid fitness for binding parS DNA, 0.429:
RTAN

one-hybrid fitness for binding parS DNA, 0.895:
RQQT

one-hybrid fitness for binding parS DNA, 0.256:
RTAF

one-hybrid fitness for binding parS DNA, 0.383:
RHMY

one-hybrid fitness for binding parS DNA, 0.96:
RMVC

one-hybrid fitness for binding parS DNA, 0.899:
RKES

one-hybrid fitness for binding parS DNA, 1.03:
RCMG

one-hybrid fitness for binding parS DNA, 0.768:
RQDT

one-hybrid fitness for binding parS DNA, 0.813:
RVKC

one-hybrid fitness for binding parS DNA, 0.554:
RGES
